Screening results as filed in PubChem BioAssay.
Only some compounds are listed: those with a hit (about 4.6% of all), similar ones and a draw of the others.
SKKanGAS inh – blocks kanamycin growth of S. pyogenes SKKanGAS strain | actives 1.3% (n = 300,000) | inhibition, % at 7.5 µM | BacTiter-Glo, 6 h | AID 1662;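 active = mean replicate score, as percent of positive control median, at least 50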;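 note: strain carries kanamycin resistance gene driven by streptokinase promoter and grows in 40 µg/ml kanamycin; loss of luminescence reflects streptokinase promoter inhibition or plain growth inhibition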
TIM10 inh – growth inhibitors of TIM10 yeast strain | S. cerevisiae TIM10 strain growth, BacTiter-Glo luminescence, 24 h | inhibition, % at 10 µM | actives 1.4% (n = 330,000) | AID 463195;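 active = inhibition of 40% or more at the single tested concentration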;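 note: wild-type TIM10 isogenic control strain grown at permissive 25 °C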
NALP3 yeast inh – inhibitors of NALP3 inflammasome in yeast. inhibition, % at 10 µM. Yeast reconstituted NLRP3/ASC/caspase-1, beta-gal luminescence, 24 h. actives 0.39% (n = 330,000);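 active = inhibition of 50% or more; inactive = inhibition below 50%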
tim23-1 inh – tim23-1 yeast growth inhibition | S. cerevisiae tim23-1 growth, BacTiter-Glo luminescence, 24 h | inhibition, % at 20 µM | actives 1.3% (n = 330,000);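 active = growth inhibition of the mutant yeast at or above 50%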;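 note: temperature-sensitive mutant grown at 25 °C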
tim10-1 inh – growth inhibitors of tim10-1 mutant yeast; inhibition, % at 20 µM; AID 463190; S. cerevisiae tim10-1 ts strain growth, BacTiter-Glo, 24 h; actives 2.2% (n = 330,000);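 active = inhibition of at least 40%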;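 note: mutant grown at 25 °C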
NALP3 yeast conf – NALP3 inhibition confirmation in yeast | shares compounds with NALP3 yeast inh | yeast expressing human NALP3, luminescence | inhibition, % at 10 µM | actives 81% (n = 1,300); in the data active = inhibition above about 48%
Casp1-ASC yeast – counter-screen for NALP3 inhibitors: yeast caspase-1-ASC. yeast expressing Caspase-1-ASC, luminescence counter screen. inhibition, % at 10 µM. actives 66% (n = 1,000). shares compounds with NALP3 yeast inh
NALP3 retest – yeast NALP3 inhibition, confirmed on retest; yeast expressing human NALP3, luminescence read-out; actives 53% (n = 1,000); inhibition, % at 10 µM; shares compounds with NALP3 yeast inh
Large screens that a line does not name were inactive (follow-up assays come after a bar, where shown). Cut-off read from the data, not from the text of the source, unless noted: active = inhibition above about 50%; inactive = the rest.

Cc1ccccc1OCCn1c(=S)[nH]c2ccccc21	NALP3 yeast inh 53.1 | NALP3 yeast conf 78.9 | Casp1-ASC yeast 66.7 | NALP3 retest inactive
Clc1ccc(-c2ccc(CNCc3ccccn3)o2)cc1	SKKanGAS inh 57
O=C(CSc1nc(COc2ccccc2)nc2ccccc12)NC1CCCC1	NALP3 yeast inh 70.6 | NALP3 yeast conf inactive | Casp1-ASC yeast 67.2 | NALP3 retest 55.7
COC(=O)C(C)Oc1ccc(Cc2ncc(C(F)(F)F)cc2Cl)cc1 (configuration not stated)	none
COC(=O)c1cc(S(=O)(=O)N2CCCCC2)c[nH]1	none
COc1cc(SC)ccc1C(=O)N(CC(=O)Nc1ccccc1Br)Cc1ccco1	none
COC(=O)c1ccc2[nH]c3cccc(/C(=C/c4ccccc4)c4ccccc4)c3c2c1	SKKanGAS inh 94
COc1cc(/C=C/C(O)=C/C(=O)/C=C/c2ccc(O)cc2)ccc1O	none (no result: SKKanGAS inh)
COc1ccc(C(=O)c2no[n+]([O-])c2C(=O)c2ccc(OC)cc2)cc1	NALP3 yeast inh 69.5 | NALP3 yeast conf 79.8 | Casp1-ASC yeast 80.6 | NALP3 retest 61.9
CCOc1ccc(C(=O)c2cc([N+](=O)[O-])ccc2Cl)cc1	NALP3 yeast inh 67 | NALP3 yeast conf 67 | Casp1-ASC yeast 72 | NALP3 retest 69
COc1ccc(Cn2c(=O)sc3ccccc3c2=O)cc1	NALP3 yeast inh 51 (no result: SKKanGAS inh) | NALP3 yeast conf 60 | Casp1-ASC yeast 60 | NALP3 retest inactive
Clc1cc2nc3ccccn3c2cc1Cl	NALP3 yeast inh 67 | NALP3 yeast conf inactive
Cc1cc(C2(c3ccc(O)c(C)c3)OC(=O)c3ccccc32)ccc1O	none
CC1=CC2=NC(=O)CC(C)(C(=O)N(CC(=O)NC3CCCC3)Cc3ccccc3)N2C=C1 (configuration not stated)	none
CN1C(=O)c2ccc(C(=O)Nc3ccccc3O)cc2C1=O	none
Cc1ccc(N2C(=O)C3N=NN(CC(=O)N4N=C(c5ccccc5)CC4c4ccccc4)C3C2=O)cc1 (configuration not stated)	NALP3 yeast inh 65 | NALP3 yeast conf 61 | Casp1-ASC yeast inactive | NALP3 retest inactive
c1ccc(Oc2nc(Oc3ccccc3)nc(N3CCOCC3)n2)cc1	none
Cc1c(NC(=O)Nc2cc(Cl)ccc2Cl)c(=O)n(-c2ccccc2)n1C	none
Cc1ccnc(NC(=O)C2CCCN(S(=O)(=O)c3ccc4[nH]c(=O)ccc4c3)C2)c1 (configuration not stated)	none
O=c1c2cc(Br)ccc2nc(-c2ccc([N+](=O)[O-])cc2)n1O	NALP3 yeast inh 53 | NALP3 yeast conf 79 | Casp1-ASC yeast inactive | NALP3 retest 62
COC(=O)c1c(NC(=O)c2ccccc2)sc(C(=O)c2ccccc2)c1C	SKKanGAS inh 73
COc1ccc(-n2c(-c3ccc(Cl)cc3)c[nH]c2=S)cc1	NALP3 yeast inh 56.6 | NALP3 yeast conf 79.6 | Casp1-ASC yeast 50.7 | NALP3 retest inactive
COc1cc(/C=C/C(=O)OCC(=O)c2c(N)n(C)c(=O)n(C)c2=O)ccc1O	SKKanGAS inh 58
CCOc1ccc(CSCCNC(=S)Nc2ccc(OC)cc2)cc1	NALP3 yeast inh 67.9 | NALP3 yeast conf 64.5 | Casp1-ASC yeast inactive | NALP3 retest inactive
COc1cc(-c2nc3ccccn3c2/N=C/c2cc(OC)c(O)cc2Cl)ccc1O	none | NALP3 yeast conf inactive
CCCCN1C(=O)NC(NC(=O)c2ccco2)(C(F)(F)F)C1=O (configuration not stated)	none
CCc1noc(C)c1C(=O)NC1CCCc2c1cnn2-c1ccc(C(C)(C)C)cc1 (configuration not stated)	none
CC(=O)Oc1ccc(Oc2ccc(-c3noc(C)n3)cc2)cc1	NALP3 yeast inh 56.4 | NALP3 yeast conf 72.2 | Casp1-ASC yeast 70.1 | NALP3 retest 56.2
CC(Oc1ccccc1)C(=O)Nc1ccc(F)c(S(=O)(=O)N2CCOCC2)c1 (configuration not stated)	none (no result: SKKanGAS inh)
O=C(N/N=C/c1ccc2c(c1)OCO2)c1ccc2c(c1)OCCO2	none
CCOc1ccc(S(=O)(=O)Nc2cc(SCC(=O)O)c(O)c3ccccc23)cc1	none (no result: TIM10 inh, NALP3 yeast inh, tim23-1 inh, tim10-1 inh)
CC(C)(C)C(=O)Nc1ccc(N=Nc2ccccc2)cc1	NALP3 yeast inh 53 | NALP3 yeast conf 65 | Casp1-ASC yeast inactive | NALP3 retest inactive
CC(C)C[C@H](NC(=O)c1nc[nH]c1C(=O)N[C@@H](CC(C)C)C(=O)OC(C)(C)C)C(=O)OCc1ccccc1	SKKanGAS inh 58
Cc1cc(OCc2nc3ccccc3s2)ccc1N	NALP3 yeast inh 55 | NALP3 yeast conf inactive
Clc1cccc(-c2ccc(C=Nc3ccc(N4CCOCC4)cc3)o2)c1	none (no result: TIM10 inh, NALP3 yeast inh, tim23-1 inh, tim10-1 inh)
Cc1ccc(-c2nc3cnccn3c2Nc2ccc3c(c2)OCO3)o1	none
COc1ccc(C(=O)COc2cccc(NC(=O)c3ccco3)c2)cc1	none
CCC(NC(=O)CSc1nnnn1C1CC1)c1ccc(Br)cc1 (configuration not stated)	none (no result: SKKanGAS inh)
O=C(NNC(=O)c1cc(-c2cccc(Br)c2)nc2ccccc12)c1csc(N2CCOCC2)n1	SKKanGAS inh 56
COc1ccccc1N1CCN(C(=O)CC(NC(=O)c2ccccc2Cl)c2ccccc2)CC1 (configuration not stated)	none (no result: SKKanGAS inh)
Nc1ccc(Oc2cc(N)cc(Oc3ccccc3)c2)cc1	NALP3 yeast inh 50 | NALP3 yeast conf 64 | Casp1-ASC yeast inactive | NALP3 retest inactive
O=C(NNC(=O)c1ccc(Oc2ccc(C3SCCS3)cc2)o1)c1ccc(Cl)cc1	NALP3 yeast inh 53 | NALP3 yeast conf inactive
Cc1ccc(S(=O)(=O)N(C)C[C@@H]2Oc3ccc(NC(=O)Cn4cnnn4)cc3C(=O)N([C@@H](C)CO)C[C@H]2C)cc1	none (no result: SKKanGAS inh)
O=C(C[C@@H]1C/C=C\C[C@H](Cc2ccc(F)cc2)C(=O)OC[C@@H](c2ccccc2)NC1=O)NCCO	none (no result: SKKanGAS inh)
CCCc1cc(=O)oc2cc(OCC(=O)NC3CC(C)(C)NC(C)(C)C3)ccc12	none
CC(=O)N1CCc2cc(S(=O)(=O)N3CCc4ccccc43)ccc21	SKKanGAS inh 52
Cc1ccc(NC(=O)COC(=O)CCC2CCCC2)c(Br)c1	none (no result: SKKanGAS inh)
COc1nc(-c2ccccc2)ncc1S(=O)(=O)c1ccccc1	NALP3 yeast inh 56.7 | NALP3 yeast conf inactive | Casp1-ASC yeast inactive | NALP3 retest inactive
CSc1nc2ccc(NC(=O)c3ccco3)cc2s1	NALP3 yeast inh 51 | NALP3 yeast conf 58 | Casp1-ASC yeast 56 | NALP3 retest 54
